The list is not random: actives were taken first. Their share in the collection is about 3.4%.
MITF primary – MITF inhibitors, primary screen, biochemical, AlphaScreen, human; Microphthalmia-associated transcription factor (Homo sapiens), O75030; AlphaScreen MITF homodimerization, bead proximity signal; inhibition, % at 2.6 µM; hit rate 0.91% among 650,000; AID 1259374, 2018; in the data active = inhibition above about 50%
TEAD-YAP block – TEAD-YAP interaction inhibition, primary screen, TEAD-YAP interaction inhibitor project, luminescence, HEK-TIYL cells | TEAD-Gal4/YAP UAS-luciferase luminescence | inhibition, % at 9.12 µM | hit rate 1.4% among 640,000 | AID 1259422, 2018; in the data active = inhibition above about 32%
GPR151 activ – activators of human GPR151, primary screen, cell-based, PathHunter beta-arrestin, luminescence. G-protein coupled receptor 151 (Homo sapiens), Q8TDV0. PathHunter beta-arrestin GPR151 cells. activation, % at 11.2 µM. hit rate 1% among 650,000. AID 1508602, 2020; in the data active = activation above about 4.9%
Target sequence (Q8TDV0 whole entry, looked up): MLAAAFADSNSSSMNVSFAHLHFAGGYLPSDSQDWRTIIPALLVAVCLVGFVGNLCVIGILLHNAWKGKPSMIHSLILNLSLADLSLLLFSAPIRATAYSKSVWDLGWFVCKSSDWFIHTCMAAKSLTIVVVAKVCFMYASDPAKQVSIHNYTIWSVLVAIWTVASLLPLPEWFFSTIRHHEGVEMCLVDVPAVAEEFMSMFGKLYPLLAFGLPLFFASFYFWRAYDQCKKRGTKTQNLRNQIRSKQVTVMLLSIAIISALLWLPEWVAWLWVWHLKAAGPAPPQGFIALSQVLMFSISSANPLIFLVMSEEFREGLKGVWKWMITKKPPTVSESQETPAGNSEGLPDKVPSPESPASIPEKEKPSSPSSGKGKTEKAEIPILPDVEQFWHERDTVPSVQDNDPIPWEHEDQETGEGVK
FBW7 activator – FBW7 E3 ligase activators, primary screen, biochemical, AlphaScreen, human; AlphaScreen FBW7–phospho-cyclin E peptide binding, activator screen; AID 1259310, 2017; hit rate 0.13% among 650,000; normalized activity (activation), % at 26.1 µM; in the data active = normalized activity above about 1.9%;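 note: purified mutant Fbw7 with reduced substrate affinity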
GPR151 confirm – GPR151 activators, triplicate retest, confirmation, cell-based, PathHunter beta-arrestin, luminescence. shares compounds with GPR151 activ. GPR151 PathHunter beta-arrestin cells, 90 min; % of EA-reagent control over plate median. activation, % at 11.2 µM. 6,700 tested, under 10 active. AID 1508609, 2020;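 active = mean percent activation across replicates above the confirmation screen cutoff of 4.91%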
GPR119 counter – GPR119 activators in beta-arrestin cells, counter-screen for GPR151 activator project, cell-based, PathHunter beta-arrestin, luminescence, triplicate; 90 min; 0 = compound-well median, 100 = enzyme-acceptor control; hit rate 0.3% among 6,700; shares compounds with GPR151 activ; activation, % at 11.2 µM;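 active = mean percent activation in the counterscreen above 29.09%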;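 note: counterscreen on off-target GPR119 to flag nonselective hits from the GPR151 activator screen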
Hits are given with their value; - = inactive; . = no result shown; ! = a repeat was not active.

SMILES | MITF primary | TEAD-YAP block | GPR151 activ | FBW7 activator | GPR151 confirm | GPR119 counter
O=C(Cc1cn(-c2ccc(Cl)nn2)c2ccccc12)NCCN1CCOCC1 | - | - | 7.8 | - | - | -
Cc1cc(N2CCN(C(=O)c3ccc(Br)cc3)CC2)c(F)cc1[N+](=O)[O-] | - | - | 6.9 | - | - | -
O=C(c1ccc(N2CCCCC2)c([N+](=O)[O-])c1)N1CCOCC1 | - | - | - | - | . | .
COC(=O)C(CC(C)C)NC(=O)CSC1=NC(=O)C(c2ccccc2)C(=O)N1 (centres undefined) | - | - | 5.6 | - | - | -
CC(=O)n1c2c(c3ccccc31)OC(N)=C(C#N)C2c1ccc(F)cc1 (centres undefined) | - | - | - | - | . | .
O=C(NCC(=O)N1CCN(c2ccccc2)CC1)c1c(F)cccc1F | - | - | 6.0 | - | - | -
CN(C)CCNc1nc2c(c(=O)[nH]c(=O)n2C)n1Cc1ccc([N+](=O)[O-])cc1 | - | - | 5.1 | - | - | -
O=C(CCSc1ccccc1)Nc1nc2ccccc2s1 | - | - | 5.0 | - | - | -
COc1cccc(-c2cnc3c(Nc4cccc(C(F)(F)F)c4)nccn23)c1 | - | - | - | - | . | .
CCOC(=O)c1c(NC(=O)C(F)(F)F)sc2c1CCCCC2 | - | - | - | - | . | .
COCCCn1c(-c2ccc(F)cc2)nc2c(c(=O)c3ccccc3n2C)c1=O | - | - | 5.9 | - | - | -
CCOC(=O)C1=C(C)N(C)C(=O)NC1c1ccccc1Cl (centres undefined) | - | - | - | - | . | .
CCC(Sc1nnc(-c2ccc(C)cc2)c(-c2ccc(C)cc2)n1)C(=O)NCCOC (centres undefined) | - | - | - | - | . | .
c1ccc2c(N3CCCCCC3)nc(CN3CCCC3c3nccs3)nc2c1 (centres undefined) | - | - | 5.0 | - | - | -
CC(=O)Cn1c(=O)c2c(nc3n(-c4ccccc4C)c(C)c(C)n23)n(C)c1=O | - | - | 5.5 | - | - | -
Cc1nc2ncnn2c(NCC2CCCCC2)c1C | - | - | - | - | . | .
COc1ccc(Cl)cc1N1C(=O)C2CC(C)=C(C)CC2C1=O (centres undefined) | - | - | 6.8 | - | - | -
CC(Oc1ccc(Cl)cc1Cl)C(=O)Nc1ccc(Oc2ccc(Cl)cc2)cc1 (centres undefined) | - | - | - | - | . | .
COc1ccc(N2CCN(CC(O)COc3ccccc3C(C)=O)CC2)cc1 (centres undefined) | - | - | 5.9 | - | - | -
CC(C)N(CCNC(=O)c1cccc(-c2ccc3c(ccn3C)c2)n1)C(C)C | - | - | 12.0 | 2.2 | - | -
COc1ccccc1OCC(=O)Nc1ccc(S(=O)(=O)NC(C)=O)cc1 | - | - | 16 | - | - | -
O=c1cc(CO)oc(C(Nc2cccc(F)c2)c2ccccn2)c1O (centres undefined) | - | - | - | - | . | .
O=C(NCc1ccccc1)/C(=N\O)c1ccccc1 | - | - | 6.2 | - | - | -
Cc1ccccc1NC(=O)Cn1nc(C)n2cccc2c1=O | - | - | 8.6 | - | - | -
Nc1c(N=Nc2ccc(-c3ccc(N=Nc4cc(S(=O)(=O)O)c5ccccc5c4N)cc3)cc2)cc(S(=O)(=O)O)c2ccccc12 | - | - | - | - | . | .
SMILES | MITF primary | TEAD-YAP block | GPR151 activ | FBW7 activator | GPR151 confirm | GPR119 counter
COc1ccc(-c2cc3nc4c(c(NCCN)n3n2)CCC4)cc1OC | - | - | - | - | . | .
Cc1ccc(C2Nn3c(C)nnc3SC2C(=O)N2CCCCCC2)cc1 (centres undefined) | - | - | 6.4 | - | - | -
CN1CCN(c2ncc(-c3ccc(CCC(=O)O)cc3)n3ccnc23)CC1 | - | - | - | - | . | .
CC(C)(C)CN1CCN(Cc2ccc3cccc(F)c3n2)CC1CCO (centres undefined) | - | - | 7.2 | - | - | -
CCOC(=O)C1=C(C)N=c2s/c(=C\c3ccc(N(C)C)c(Br)c3)c(=O)n2C1c1ccccc1OC (centres undefined) | - | - | - | - | . | .
O=C1CCCN1c1cccc([N+](=O)[O-])c1 | - | - | - | - | . | .
CCOc1ccccc1C(=O)Nc1ccc(S(=O)(=O)NC(C)CC)cc1 (centres undefined) | - | - | 13 | - | - | -
COc1cccc(C2=Nn3c(nnc3-c3ccccc3)SC2)c1 | - | - | - | - | . | .
CC(=O)NC(=S)Nc1ccc(N(C)C(C)=O)cc1 | - | - | - | - | . | .
COc1cc(NC(=O)C2CCCN2S(=O)(=O)c2cccc3cccnc23)cc(OC)c1 (centres undefined) | - | - | - | - | . | .
Cc1ccc(-n2c(SCc3cccc([N+](=O)[O-])c3)nc3[nH]ncc3c2=O)cc1Cl | - | - | 4.9 | - | - | -
CCN(CC)CCN1C(=O)c2ccccc2NC1c1ccc2c(c1)OCO2 (centres undefined) | - | - | 5.3 | - | - | -
CCN1CCN(S(=O)(=O)c2ccc3c(c2)SCC(=O)N3)CC1 | - | - | - | - | . | .
CCOC(=O)C(C#N)C(=O)c1ccc(N2C(=O)c3ccccc3C2=O)cc1 (centres undefined) | - | - | - | - | . | .
Cc1nc2c(C(=O)NCc3ccccn3)cnn2c(C)c1Cc1cccc(Cl)c1 | - | - | 8.1 | - | - | -
COc1ccc(Br)cc1CN(C)CCc1ccccn1 | - | - | - | - | . | .
CCOC(=O)CSc1nc2nccnc2c(=O)n1Cc1ccccc1 | - | - | 5.0 | - | - | -
Cc1cccc(NC(=O)c2cc(S(=O)(=O)N3CCCCCC3)ccc2F)c1 | - | - | - | - | . | .
COc1ccc(-c2csc(NC(=O)c3ccc(C)o3)n2)cc1 | - | - | 9.6 | - | - | -
CC(C)CCNC(=O)c1c(O)c2cccc3c2n(c1=O)CCC3 | - | - | - | - | . | .
Cc1cnc(Cl)nc1NCc1ccccc1 | - | - | 5.6 | - | - | -
Cc1c(Cl)cccc1N1CC(c2nc3ccccc3[nH]2)CC1=O (centres undefined) | - | - | 5.6 | - | - | -
CC1Sc2ccccc2N(Cc2ccc(C(F)(F)F)nc2)C1=O (centres undefined) | - | - | 5.4 | - | - | -
COCCn1c(C)cc2c(c1=O)C(c1ccc(Cl)cc1Cl)C(C(=O)OC)=C(N)O2 (centres undefined) | - | - | 7.1 | - | - | -
CCOCCSc1nc2sc3c(c2c(=O)n1-c1ccccc1)CCCC3 | - | - | - | - | . | .
CC(c1nc2scc(-c3ccccc3)c2c(=O)[nH]1)N1CCCC1 (centres undefined) | - | - | - | - | . | .
Cc1ccc(-c2nc3cc(NC(=O)c4cc(Cl)ccc4Cl)ccc3o2)cc1Br | - | - | - | - | . | .
COc1ccc(-n2cccc2/C=C2\NC(=O)N(CC(=O)Nc3ccccc3)C2=O)cc1 | - | - | - | - | . | .
O=C(NNS(=O)(=O)c1ccc(Br)cc1)c1ccccc1 | - | - | 5.4 | - | - | -
O=C(Nc1nc2c(F)c(F)c(F)cc2s1)c1ccc(Br)o1 | - | - | - | - | . | .

Compound activity (PubChem)
